15 sequences from publication PMC3218832 can be followed below.

Among the targets are RELARELA (p65 homodimer) (Homo sapiens, UniProt Q04206 1-307); p50p50 homodimer (Homo sapiens, UniProt P19838 7-356); RELB subunit;p50 subunit (Homo sapiens;Homo sapiens, UniProt Q01201;P19838 120-401;7-356).
Common to all, as to assay: protein binding microarray; high values mean tight binding
What all share (details): dsDNA, one strand shown

The target of a further assay is T1, p52p52 homodimer (Homo sapiens, UniProt Q00653 4-332).
T1 sequence: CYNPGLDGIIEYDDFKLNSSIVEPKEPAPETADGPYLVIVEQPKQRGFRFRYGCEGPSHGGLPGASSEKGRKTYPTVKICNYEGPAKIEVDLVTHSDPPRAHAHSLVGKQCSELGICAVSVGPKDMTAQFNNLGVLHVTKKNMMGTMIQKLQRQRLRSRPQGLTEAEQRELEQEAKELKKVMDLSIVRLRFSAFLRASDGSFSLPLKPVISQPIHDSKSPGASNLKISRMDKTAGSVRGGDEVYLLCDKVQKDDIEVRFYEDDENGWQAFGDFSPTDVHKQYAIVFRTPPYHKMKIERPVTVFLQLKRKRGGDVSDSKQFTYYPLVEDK

In assay [1] the target is RELA (p65) subunit of heterodimer;p50 subunit (Homo sapiens;Homo sapiens, UniProt Q04206;P19838 1-307;7-356).
Sequence of RELA (p65) subunit of heterodimer;p50 subunit (Q04206 1-307, chain 1 of 2): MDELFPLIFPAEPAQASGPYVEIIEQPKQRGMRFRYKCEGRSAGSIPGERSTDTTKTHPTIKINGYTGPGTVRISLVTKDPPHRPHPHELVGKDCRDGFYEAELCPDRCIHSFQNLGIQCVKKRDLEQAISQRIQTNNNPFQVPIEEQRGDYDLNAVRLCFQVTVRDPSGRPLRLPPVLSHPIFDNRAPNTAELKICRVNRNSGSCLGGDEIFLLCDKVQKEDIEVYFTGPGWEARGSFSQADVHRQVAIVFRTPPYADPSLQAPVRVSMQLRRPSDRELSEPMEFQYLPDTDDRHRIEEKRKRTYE
Sequence of RELA (p65) subunit of heterodimer;p50 subunit (P19838 7-356, chain 2 of 2): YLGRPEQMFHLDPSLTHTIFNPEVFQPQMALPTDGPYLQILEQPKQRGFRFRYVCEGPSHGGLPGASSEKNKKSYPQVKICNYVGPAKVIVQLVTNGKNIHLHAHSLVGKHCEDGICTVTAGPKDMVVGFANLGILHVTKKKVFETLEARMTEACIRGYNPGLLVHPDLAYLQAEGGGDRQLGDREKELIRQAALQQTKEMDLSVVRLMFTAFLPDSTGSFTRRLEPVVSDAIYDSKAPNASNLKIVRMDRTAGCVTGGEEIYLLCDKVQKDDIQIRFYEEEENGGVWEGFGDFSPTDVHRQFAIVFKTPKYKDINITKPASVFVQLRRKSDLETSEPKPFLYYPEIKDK
The target in assay [2] is RELA (p65) subunit of heterodimer;p52 subunit (Homo sapiens;Homo sapiens, UniProt Q04206;Q00653 1-307;4-332).
In the next assay the target is T2, RELB subunit;p52 subunit (Homo sapiens;Homo sapiens, UniProt Q01201;Q00653 120-401;4-332).
T2 sequence 1: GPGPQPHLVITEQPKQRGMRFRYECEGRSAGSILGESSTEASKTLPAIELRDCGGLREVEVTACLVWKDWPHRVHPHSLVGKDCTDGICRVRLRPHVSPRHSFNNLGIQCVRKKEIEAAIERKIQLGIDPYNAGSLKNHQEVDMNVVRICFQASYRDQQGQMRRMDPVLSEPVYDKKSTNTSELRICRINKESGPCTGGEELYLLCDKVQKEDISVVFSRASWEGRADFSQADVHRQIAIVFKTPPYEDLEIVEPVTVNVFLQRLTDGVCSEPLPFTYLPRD
T2 sequence 2: T1 sequence

Assay [3] concerns the target C-Rel subunit;p50 subunit (Homo sapiens;Homo sapiens, UniProt Q04864;P19838 1-285;7-356).
For assay [4], the target named is T3, C-Rel subunit;p52 subunit (Homo sapiens;Homo sapiens, UniProt Q04864;Q00653 1-285;4-332).
T3 sequence 1: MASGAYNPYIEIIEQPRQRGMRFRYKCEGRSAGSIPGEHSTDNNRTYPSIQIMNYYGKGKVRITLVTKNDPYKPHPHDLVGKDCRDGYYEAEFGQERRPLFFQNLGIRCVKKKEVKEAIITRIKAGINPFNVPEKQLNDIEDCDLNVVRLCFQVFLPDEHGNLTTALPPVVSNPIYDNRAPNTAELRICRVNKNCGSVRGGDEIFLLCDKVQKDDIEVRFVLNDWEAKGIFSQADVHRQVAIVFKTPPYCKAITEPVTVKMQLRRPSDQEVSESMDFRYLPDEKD
T3 sequence 2: T1 sequence

Sequence of p50p50 homodimer (P19838 7-356): as the sequence (P19838 7-356, chain 2 of 2) above
Sequence of RELARELA (p65 homodimer) (Q04206 1-307): as the sequence (Q04206 1-307, chain 1 of 2) above

In the case of CAGTACCCCCC, the binding signal with RELARELA (p65 homodimer) was -0.045 z-score; with p50p50 homodimer, 1.15 z-score; with p52p52 homodimer it was 0.733 z-score; in assay [1], 0.954 z-score; in assay [2], 0.96 z-score; with RELB subunit;p50 subunit it was 0.927 z-score. Moreover, the figures for the binding signal (with RELB subunit;p52 subunit; in [3]; in [4]) were 1.16 z-score, 0.886 z-score and 0.823 z-score, respectively.

For the sequence GAGAATACCCC, the binding signal came out at 0.964 z-score with RELARELA (p65 homodimer); 1.14 z-score with p50p50 homodimer; 0.914 z-score with p52p52 homodimer; 1.24 z-score in assay [1]; 1.18 z-score in [2]; 1.05 z-score with RELB subunit;p50 subunit. Besides, the binding signal amounted to 1.31 z-score in the assay with RELB subunit;p52 subunit, 1.03 z-score in assay [3] and 0.996 z-score in [4].

For GAGTGACTCCC, the binding signal is -0.623 z-score with RELARELA (p65 homodimer); -0.849 z-score in the assay with p50p50 homodimer; -0.413 z-score with p52p52 homodimer; -0.796 z-score in assay [1]; -0.812 z-score in assay [2]; -0.601 z-score with RELB subunit;p50 subunit. Further, the binding signal was -0.827 z-score with RELB subunit;p52 subunit, -0.837 z-score in [3] and -0.832 z-score in assay [4].

For CAGTAGCTCCT, the binding signal was -0.468 z-score with RELARELA (p65 homodimer); -1.98 z-score with p50p50 homodimer; -0.806 z-score with p52p52 homodimer; -1.09 z-score in assay [1]; -1.13 z-score in assay [2]; -1.24 z-score with RELB subunit;p50 subunit. For the same sequence, the values for the binding signal (with RELB subunit;p52 subunit; in assay [3]; in assay [4]) were -1.1 z-score, -1.72 z-score and -1.02 z-score, respectively.

For GAGTATTTCCC, the binding signal with RELARELA (p65 homodimer) is 2.24 z-score; with p50p50 homodimer, 0.925 z-score; with p52p52 homodimer it was 1.05 z-score; in [1], 1.27 z-score; in assay [2] it was 1.1 z-score; with RELB subunit;p50 subunit, 0.527 z-score. Also, the binding signal stood at 0.505 z-score with RELB subunit;p52 subunit, 1.24 z-score in [3] and 1.14 z-score in [4].

On to AAAAGTCTCCC, for which the binding signal with RELARELA (p65 homodimer) was 0.0565 z-score; with p50p50 homodimer, 0.0889 z-score; with p52p52 homodimer it was -0.045 z-score; in assay [1] it was 0.215 z-score; in assay [2], 0.0155 z-score; with RELB subunit;p50 subunit, 0.205 z-score. Moreover, the figures for the binding signal (with RELB subunit;p52 subunit; in assay [3]; in assay [4]) were 0.142 z-score, 0.0274 z-score and -0.177 z-score, respectively.

As to CAAGAACCCCC, the binding signal is -0.244 z-score with RELARELA (p65 homodimer); 1.28 z-score with p50p50 homodimer; 1.21 z-score with p52p52 homodimer; 1.6 z-score in assay [1]; 1.28 z-score in [2]; 1.46 z-score with RELB subunit;p50 subunit. In addition, the binding signal with RELB subunit;p52 subunit is 1.32 z-score; in assay [3], 1.04 z-score; in assay [4], 0.879 z-score.

For the sequence CAAGAAACCCT, the binding signal with RELARELA (p65 homodimer) is -0.512 z-score; in the assay with p50p50 homodimer, -0.321 z-score; with p52p52 homodimer, -0.245 z-score; in [1], -0.525 z-score; in assay [2], -0.264 z-score; in the assay with RELB subunit;p50 subunit, -0.492 z-score. Moreover, the binding signal is -0.353 z-score with RELB subunit;p52 subunit, -0.467 z-score in [3] and -0.305 z-score in assay [4].

In the case of AAAGTCCCCCT, the binding signal in the assay with RELARELA (p65 homodimer) came to 0.889 z-score; in the assay with p50p50 homodimer, 1.59 z-score; in the assay with p52p52 homodimer it was 1.86 z-score; in [1] it was 2.31 z-score; in assay [2] it was 1.72 z-score; with RELB subunit;p50 subunit it was 2.26 z-score. Besides, the binding signal with RELB subunit;p52 subunit was determined as 2.4 z-score; in assay [3], 1.7 z-score; in assay [4] it was 1.82 z-score.

For AGAGGTCTCCC, the binding signal with RELARELA (p65 homodimer) was 0.0815 z-score; with p50p50 homodimer, -0.751 z-score; in the assay with p52p52 homodimer, -0.27 z-score; in [1], -0.391 z-score; in [2] it was -0.315 z-score; with RELB subunit;p50 subunit it was -0.0782 z-score. For the same sequence, the results for the binding signal (with RELB subunit;p52 subunit; in [3]; in [4]) were -0.00582 z-score, -0.507 z-score and -0.363 z-score, respectively.

As to AAAAAGGTCCC, the binding signal with RELARELA (p65 homodimer) came out at 0.243 z-score; in the assay with p50p50 homodimer, 0.679 z-score; with p52p52 homodimer, 0.569 z-score; in assay [1], 0.331 z-score; in assay [2], 0.184 z-score; with RELB subunit;p50 subunit, 0.63 z-score. Moreover, the binding signal turned out to be 0.428 z-score in the assay with RELB subunit;p52 subunit, 0.216 z-score in assay [3] and 0.157 z-score in assay [4].

With CAATATTTCCC, the binding signal came out at 2.26 z-score with RELARELA (p65 homodimer); 1.03 z-score with p50p50 homodimer; 0.706 z-score with p52p52 homodimer; 1.27 z-score in assay [1]; 1.06 z-score in assay [2]; 0.775 z-score in the assay with RELB subunit;p50 subunit. The binding signal with RELB subunit;p52 subunit came out at 0.965 z-score; in assay [3], 1.45 z-score; in assay [4], 1.08 z-score.

For GGAAGTTTCCC, the binding signal in the assay with RELARELA (p65 homodimer) is 2.98 z-score; in the assay with p50p50 homodimer, 0.874 z-score; with p52p52 homodimer it was 1.24 z-score; in [1] it was 1.47 z-score; in [2], 1.22 z-score; in the assay with RELB subunit;p50 subunit, 0.959 z-score. For the same sequence, the binding signal with RELB subunit;p52 subunit was determined as 1.03 z-score; in assay [3], 1.36 z-score; in assay [4], 1.15 z-score.

On to CGGTTTACCCC, for which the binding signal came out at 0.939 z-score in the assay with RELARELA (p65 homodimer); 0.564 z-score with p50p50 homodimer; 0.746 z-score with p52p52 homodimer; 0.807 z-score in [1]; 1.01 z-score in assay [2]; 0.667 z-score in the assay with RELB subunit;p50 subunit. Besides, the binding signal with RELB subunit;p52 subunit is 1.16 z-score; in assay [3], 1.04 z-score; in assay [4], 1.04 z-score.

Take CGAGGGCCCCC: the binding signal with RELARELA (p65 homodimer) is -0.934 z-score; with p50p50 homodimer, 0.101 z-score; with p52p52 homodimer, -0.0825 z-score; in assay [1] it was 0.0405 z-score; in assay [2] it was -0.0107 z-score; with RELB subunit;p50 subunit it was 0.199 z-score. For the same sequence, the binding signal with RELB subunit;p52 subunit was 0.202 z-score; in [3], -0.0359 z-score; in [4], 0.137 z-score.
